Data published in PubChem BioAssay (NCI).
Several values for one entry are separate records, joined by “and”; a condition that tells them apart may be missing. Equal entries are not always repeated. This is part of a sample that, as a whole, favours compounds with a hit. Of some 83,000 tested, about 20% had one in any assay.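 Each cell line was grown in a 96-well plate and treated with one concentration of compound for 48 hours. Values below 10 were considered active.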

Legend:
Assay in all cases: NCI-60 one-dose screen, 48 h (100 = growth as untreated, 0 = no growth, -100 = all killed)
Conditions in all cases: 10 µM unless noted
NCI-H23 lung = system: NCI-H23 lung
NCI-H226 lung = system: NCI-H226 lung
NCI-H322M lung = system: NCI-H322M lung
HOP-62 NSCLC = system: HOP-62 NSCLC
NCI-H460 lung = system: NCI-H460 lung
HOP-92 NSCLC = system: HOP-92 NSCLC
NCI-H522 lung = system: NCI-H522 lung
A549/ATCC NSCLC = system: A549/ATCC NSCLC
786-0 renal = system: 786-0 renal
COLO 205 colon = system: COLO 205 colon
DU-145 prostate = system: DU-145 prostate
K-562 leukemia = system: K-562 leukemia
MALME-3M melanoma = system: MALME-3M melanoma
MDA-MB-231 breast = system: MDA-MB-231 breast
RXF 393 renal = system: RXF 393 renal
SF-268 CNS = system: SF-268 CNS
SF-295 CNS = system: SF-295 CNS
SF-539 CNS = system: SF-539 CNS
UACC-257 melanoma = system: UACC-257 melanoma
M14 melanoma = system: M14 melanoma

Measured: growth

CCOC(=O)C(C(=O)OCC)C(c1ccccc1)N1CCN(c2ccccc2)CC1 (stereo not given)
inactive: NCI-H23 lung 107% and 114% | NCI-H226 lung 112% and 96.9% | NCI-H322M lung 93.3% and 107% | HOP-62 NSCLC 116% and 105% | NCI-H460 lung 116% and 109% | HOP-92 NSCLC 98.1% and 86.6% | NCI-H522 lung 89.7% and 88% | A549/ATCC NSCLC 99.3% and 83.2% | 786-0 renal 104% and 102% | COLO 205 colon 114% and 124% | DU-145 prostate 127% and 109% | K-562 leukemia 120% and 93.5% | MALME-3M melanoma 92.2% | MDA-MB-231 breast 109% and 125% | RXF 393 renal 102% and 97.6% | SF-268 CNS 110% and 100% | SF-295 CNS 108% and 105% | SF-539 CNS 111% and 118% | UACC-257 melanoma 98.6% and 100% | M14 melanoma 102% and 103%

CN(Cc1ccccc1)Cc1ccccc1
inactive: NCI-H23 lung 96.6% | NCI-H226 lung 94.1% | NCI-H322M lung 81.3% | HOP-62 NSCLC 93% | NCI-H460 lung 110% | HOP-92 NSCLC 91.8% | NCI-H522 lung 97.3% | A549/ATCC NSCLC 96.7% | 786-0 renal 99.2% | COLO 205 colon 105% | DU-145 prostate 107% | K-562 leukemia 113% | MALME-3M melanoma 91.4% | MDA-MB-231 breast 106% | RXF 393 renal 104% | SF-268 CNS 97.1% | SF-295 CNS 112% | SF-539 CNS 99.2% | UACC-257 melanoma 99.8% | M14 melanoma 102%

CC(=O)Oc1cc(C(=O)O)cc(OC(C)=O)c1OC(C)=O
inactive: NCI-H23 lung 103% and 97.3% | NCI-H226 lung 96.4% and 89.6% | NCI-H322M lung 116% and 102% | HOP-62 NSCLC 88.8% and 99% | NCI-H460 lung 113% and 108% | HOP-92 NSCLC 99.1% and 107% | NCI-H522 lung 100% and 93.4% | A549/ATCC NSCLC 103% and 90.1% | 786-0 renal 111% and 102% | COLO 205 colon 125% and 122% | DU-145 prostate 118% and 113% | K-562 leukemia 108% | MALME-3M melanoma 115% and 96.5% | MDA-MB-231 breast 94% and 97.3% | RXF 393 renal 99.5% and 122% | SF-268 CNS 107% and 102% | SF-295 CNS 107% and 102% | SF-539 CNS 121% and 104% | UACC-257 melanoma 95.3% and 90.7% | M14 melanoma 105% and 99%

Cc1cc(-c2ccc(NS(=O)(=O)c3ccccc3)c(C)c2)ccc1NS(=O)(=O)c1ccccc1
inactive: NCI-H23 lung 85% and 97.8% | NCI-H226 lung 82.2% and 92.1% | NCI-H322M lung 92.7% and 121% | HOP-62 NSCLC 94.2% and 111% | NCI-H460 lung 78% and 87.6% | HOP-92 NSCLC 83.3% and 88% | NCI-H522 lung 52.8% and 64.8% | A549/ATCC NSCLC 67% and 80.5% | 786-0 renal 96.8% and 107% | COLO 205 colon 91.9% and 121% | DU-145 prostate 93.8% and 94.7% | K-562 leukemia 62.7% and 65.9% | MALME-3M melanoma 79.6% and 120% | MDA-MB-231 breast 70.1% and 74.5% | RXF 393 renal 70.1% and 119% | SF-268 CNS 91.5% and 106% | SF-295 CNS 58.1% and 99.4% | SF-539 CNS 108% and 95.9% | UACC-257 melanoma 93.6% and 110% | M14 melanoma 87.4% and 99%
